Test [1] concerns the target DNA repair nuclease/redox regulator APEX1 (Homo sapiens) (UniProt P27695). As to the kind of experiment: qHTS Validation Assay for Inhibitors of the Human Apurinic/apyrimidinic Endonuclease 1 (APE1) (AID 1705;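 further: TAMRA fluorescence gain over two minutes as APE1 cuts a quenched THF abasic duplex; on the % scale 0 is the no-effect control and ±100 the full control effect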). Particulars: purified APE1 endonuclease activity, fluorescence, titration; series mostly up to 57.1 µM. The method in brief: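 Endonuclease activity of human APE1 is followed as dequenching when the enzyme incises a tetrahydrofuran abasic site in a short duplex labelled 5'-TAMRA/3'-BHQ-2 (50 nM final), after 15 min enzyme–compound preincubation at room temperature.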
Background: In qHTS, concentration-response curves come from the screen itself.

The nature of test [2]: Counterscreen for APE1 Inhibitors: Fluorescent Dye Displacement Validation Assay (AID 1707).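 Further: plate controls were ThO with dsDNA and no compound for no effect and ThO without dsDNA for full effect.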 Particulars: fluorescent dye displacement from DNA; series mostly up to 57.1 µM. The gist of the method: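 Thiazole Orange (250 nM) bound to 50 nM TAMRA-labelled dsDNA with tetrahydrofuran abasic site; displacement by DNA-binding compounds lowers fluorescence. Buffer 50 mM Tris-HCl pH 7.5, 50 mM NaCl, 2 mM MgCl2, 0.01% Tween-20; endpoint read at 480/540 nm.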

In test [3] the target is Endonuclease 4 (Escherichia coli (strain K12)) (UniProt P0A6C1). Put plainly: Counterscreen for APE1 Inhibitors: qHTS Validation Assay for Inhibitors of Endonuclease IV (AID 1708). Further: on the % scale 0 is the no-effect control and ±100 the full control effect. The settings on record: E. coli endonuclease IV, DNA cleavage fluorescence; series mostly up to 57.1 µM. The method in brief:
(§1)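 E. coli EndoIV at 2 nM final, preincubated 15 min at room temperature with compound, then 50 nM TAMRA/BHQ-2 THF abasic-site duplex added. Buffer: 50 mM Tris-HCl pH 7.5, 50 mM NaCl, 2 mM MgCl2, 1 mM DTT, 0.01% Tween-20. Kinetic fluorescence increase, third minus first read.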
Background: A counterscreen serves to expose hits that act by an unwanted route or on another target.

The nature of test [4]: qHTS for differential inhibitors of proliferation of Plasmodium falciparum line 7G8 (AID 1815).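 Further: parasite growth measured after three days of incubation.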 Further: potency means the concentration at half of the fitted maximal effect.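 On activity change, negative = inhibition: plate controls were vehicle wells for no effect and reference inhibitor wells for full effect.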 Particulars: Plasmodium falciparum 7G8 proliferation inhibition; series mostly up to 28.7 µM.
Test [5] in a line: qHTS for differential inhibitors of proliferation of Plasmodium falciparum line GB4 (AID 1816).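 Further: parasite growth measured after 72 h incubation.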 Further: potency means the concentration at half of the fitted maximal effect.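 On activity change, negative = inhibition: 0% = vehicle DMSO and -100% = reference inhibitor.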 The settings on record: Potency: Plasmodium falciparum GB4 proliferation inhibition; series mostly up to 28.7 µM.
The nature of test [6]: qHTS for differential inhibitors of proliferation of Plasmodium falciparum line 3D7 (AID 1876). Further: potency means the concentration at half of the fitted maximal effect. Particulars: P. falciparum 3D7 proliferation inhibition; series mostly up to 28.7 µM.
A short description of test [7]: qHTS for differential inhibitors of proliferation of Plasmodium falciparum line D10 (AID 1877).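 Further: parasites grown with compound for 72 h before DNA staining.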 Further: potency means the concentration at half of the fitted maximal effect.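 On activity change, negative = inhibition: plate controls were vehicle wells for no effect and reference inhibitor wells for full effect.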 The settings on record: series mostly up to 28.7 µM.
The nature of test [8]: qHTS for differential inhibitors of proliferation of Plasmodium falciparum line Dd2 (AID 1882). Further: nearly all actives have a fitted effect of over 65% in size. Further: potency means the concentration at half of the fitted maximal effect.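 On activity change, negative = inhibition: plate controls were DMSO vehicle for no effect and 0.29 µM artemisinin for full effect.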 The settings on record: Potency: Plasmodium falciparum Dd2 proliferation inhibition; series mostly up to 28.7 µM. The method in brief:
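Dd2-infected erythrocytes (0.3% parasitemia, 2.5% hematocrit final) incubated with compound 72 h at 37 C, 5% CO2; lysed with saponin/Triton buffer containing SYBR Green I, incubated overnight in the dark, then read by fluorescence (485/535 nm). Normalized to 0.29 uM artemisinin and DMSO.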

The nature of test [9]: qHTS for differential inhibitors of proliferation of Plasmodium falciparum line W2 (AID 1883).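 Further: parasites grown with compound for 72 h before lysis and staining.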 Further: potency means the concentration at half of the fitted maximal effect.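 On activity change, negative = inhibition: 0% = vehicle wells and -100% = control inhibitor wells.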 The settings on record: Potency: Plasmodium falciparum W2 proliferation inhibition; series mostly up to 28.7 µM.
Test [10] can be described thus: qHTS for differential inhibitors of proliferation of Plasmodium falciparum line HB3 (AID 1886).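 Further: parasites grown with compound for 72 h before SYBR Green readout.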 Further: potency means the concentration at half of the fitted maximal effect.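 On activity change, negative = inhibition: plate controls were vehicle for no effect and reference inhibitor for full effect.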 Particulars: Potency: Plasmodium falciparum HB3 proliferation inhibition; series mostly up to 28.7 µM.
Test [11] is described as follows: qHTS Assay for Modulators of Human Peripheral Myelin Protein 22 (PMP22) Expression/Activity (AID 1967; active means well fitted curve in the direction sought with a large enough effect in the signal ratio; the % refers to the signal ratio;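 further: 0% = untreated cells and 100% end not stated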). Particulars: Cell-based PMP22 reporter, dual-color luciferase ratio, mouse Pmp22 promoter in mouse Schwann cells; series mostly up to 115 µM. The gist of the method:
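Quantitative HTS in a mouse Schwann cell line expressing dual click beetle luciferases: Pmp22 promoter (green) and control EF-alpha promoter (red). After 24h treatment, corrected green/red signal ratio gave %Activity relative to untreated cells.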

In test [12] the target is Ferritin light chain (Equus caballus) (UniProt P02791). As to the kind of experiment: qHTS Validation Assay for Identification of Novel General Anesthetics (AID 2323). Further: on the % scale 0 is the no-effect control and ±100 the full control effect. Particulars: horse apoferritin, anesthetic-site fluorescent probe displacement; series mostly up to 76.9 µM. The gist of the method:
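Apoferritin from horse spleen (10 uM) was mixed with 1-aminoanthracene at 50% saturation in PBS, then compounds were added. After 10 min at room temperature, fluorescence was read (ex 380 nm, em 535 nm) and normalized to free-probe and complex controls.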

For test [13], the target named is ATP-dependent DNA helicase Q1 (Homo sapiens) (UniProt P46063). As to the kind of experiment: qHTS Validation Assay for Inhibitors of RecQ-Like Dna Helicase 1 (RECQ1) (AID 2353).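 Further: plate controls were DMSO vehicle for no effect and enzyme-free control for full effect.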 Particulars: recombinant RECQ1 helicase DNA unwinding assay; series mostly up to 25.6 µM. The gist of the method:
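50 nM RECQ1T1 preincubated 15 min with compound in Tris pH 8.0 buffer with MgCl2, DTT, Tween-20 and 2.5 ug/ml poly(dI-dC); started with 200 nM TAMRA/BHQ-2 forked duplex and 2 mM ATP. Unwinding read as fluorescence (525/598 nm), two reads 2 h apart.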

For test [14], the target named is RecQ-like DNA helicase BLM (Homo sapiens) (UniProt P54132). As to the kind of experiment: qHTS Validation Assay for Inhibitors of Bloom's syndrome helicase (BLM) (AID 2364).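 Further: plate controls were DMSO vehicle for no effect and enzyme-free control for full effect.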 Particulars: BLM helicase DNA unwinding, fluorescence, in vitro; series mostly up to 57.1 µM. The gist of the method:
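50 nM BLM preincubated 15 min at room temperature with compound in pH 8.0 Tris buffer containing 2.5 ug/ml poly(dI-dC); started with 200 nM TAMRA/BHQ-2 forked duplex and 2 mM ATP (final). Unwinding read as TAMRA fluorescence increase, two reads 2 h apart.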

The target of test [15] is Endonuclease 4 (Escherichia coli (strain K12)) (UniProt P0A6C1). Put plainly: Counterscreen for APE1 Inhibitors: qHTS Assay for Inhibitors of Endonuclease IV (AID 2565).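 Further: plate controls were uninhibited enzyme wells for no effect and no enzyme buffer wells for full effect.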 Particulars: E. coli Endo IV, fluorogenic AP-site DNA cleavage; series mostly up to 57.1 µM. The method in brief:
as §1

Test [16] addresses DNA repair nuclease/redox regulator APEX1 (Homo sapiens) (UniProt P27695). As to the kind of experiment: Confirmation qHTS Assay for Inhibitors of the Human Apurinic/apyrimidinic Endonuclease 1 (APE1) (AID 2572).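 Further: fluorescence gain from purified APE1 cutting a TAMRA/BHQ-2 THF abasic duplex; on the % scale 0 is the no-effect control and ±100 the full control effect; nearly all actives have a fitted effect of over 30% in size.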 The settings on record: purified APE1, fluorogenic abasic-site DNA cleavage; series mostly up to 57.1 µM. The method in brief: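 Enzyme preincubated 15 min at room temperature with compound; reaction started with 50 nM final double-stranded THF abasic-site substrate (5'-TAMRA, 3'-BHQ-2). Fluorescence read kinetically (525/598 nm); third-minus-first read difference gives reaction progress.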

Test [17] is described as follows: Cytometric Cell-Based qHTS for Inhibitors of the mTORC1 Signaling Pathway in MEF (Tsc2-/-, p53-/-) Cells (AID 2660).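 Further: percent of cells above a phospho-rpS6 to PI ratio cutoff in each well; plate controls were DMSO for no effect and rapamycin for full effect.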 The settings on record: mTORC1 pathway cytometry; series mostly up to 38.3 µM. The method in brief:
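Tsc2-/-, p53-/- MEFs (empty vector) exposed to compound 24 h at 37 C, fixed, stained with Alexa-488 anti-phospho-rpS6 Ser235/236 and propidium iodide. Acumen laser scanning; phospho-S6/PI ratio thresholded against 7.5 nM rapamycin, reported as % positive cells.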

Test [18] is described as follows: High Content Imaging Cell-Based qHTS for Inhibitors of the mTORC1 Signaling Pathway in MEF (Tsc2-/-, p53-/-) Cells (AID 2666). Further: potency means the concentration at half of the fitted maximal effect. Particulars: series mostly up to 38.3 µM. The method in brief: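 Phospho-rpS6 (Ser235/236) immunofluorescence, normalized and scored as % positive cells using rapamycin and DMSO controls, was read in empty-vector Tsc2-/-, p53-/- MEFs after 24 h compound exposure at 37 C; propidium iodide counted cells.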

Test [19] in a line: qHTS Assay for Lipid Storage Modulators (AID 1519; calls by dose curve; on activity change, negative = inhibition: on the % scale 0 is the no-effect control and ±100 the full control effect). Particulars: Drosophila S3 cells, BODIPY lipid droplet/cell ratio, laser cytometry, cells loaded with oleic acid; for activity change, negative = inhibition: at 57.5 µM (top of the series). The method in brief:
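Cells seeded at 5,000 per well were treated with compounds over a concentration series and loaded with oleic acid (400 uM, as added). Lipid droplet fluorescence (488 nm excitation, 500-530 nm channel) was read by laser-scanning cytometry and normalized to 20 uM Triacsin C.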

Setting [20] is: measured here: cell count channel max response.
Setting [21] is: measured here: lipid channel max response.

Records with an inconclusive call do not appear. This is one part of the list. Active and inactive are the calls of the source. Unless noted, the call rests on the fitted dose curve; in most records, active means well fitted curve in the direction sought with a large enough effect; inconclusive means small, poorly fitted or top-dose-only effect, or another doubt; inactive means no such curve, though single readings can be large; an effect the other way counts as inactive or inconclusive.

Sequence of DNA repair nuclease/redox regulator APEX1 (Homo sapiens) (P27695 whole entry, looked up): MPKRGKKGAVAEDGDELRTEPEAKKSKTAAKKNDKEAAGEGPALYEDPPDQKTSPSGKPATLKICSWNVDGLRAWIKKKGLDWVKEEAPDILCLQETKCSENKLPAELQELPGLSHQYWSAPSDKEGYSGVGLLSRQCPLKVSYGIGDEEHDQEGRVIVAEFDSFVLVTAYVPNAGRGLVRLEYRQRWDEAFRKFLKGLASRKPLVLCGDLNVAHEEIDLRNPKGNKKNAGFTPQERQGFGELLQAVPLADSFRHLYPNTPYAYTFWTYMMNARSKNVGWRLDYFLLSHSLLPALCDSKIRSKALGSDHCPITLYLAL
Sequence of Ferritin light chain (Equus caballus) (P02791 2-175 limits assumed): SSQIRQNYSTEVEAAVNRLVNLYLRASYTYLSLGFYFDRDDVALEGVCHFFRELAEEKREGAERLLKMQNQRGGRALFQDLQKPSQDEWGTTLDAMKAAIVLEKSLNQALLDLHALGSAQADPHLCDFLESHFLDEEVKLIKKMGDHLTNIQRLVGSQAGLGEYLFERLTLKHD
Sequence of RecQ-like DNA helicase BLM (Homo sapiens) (P54132 whole entry, looked up): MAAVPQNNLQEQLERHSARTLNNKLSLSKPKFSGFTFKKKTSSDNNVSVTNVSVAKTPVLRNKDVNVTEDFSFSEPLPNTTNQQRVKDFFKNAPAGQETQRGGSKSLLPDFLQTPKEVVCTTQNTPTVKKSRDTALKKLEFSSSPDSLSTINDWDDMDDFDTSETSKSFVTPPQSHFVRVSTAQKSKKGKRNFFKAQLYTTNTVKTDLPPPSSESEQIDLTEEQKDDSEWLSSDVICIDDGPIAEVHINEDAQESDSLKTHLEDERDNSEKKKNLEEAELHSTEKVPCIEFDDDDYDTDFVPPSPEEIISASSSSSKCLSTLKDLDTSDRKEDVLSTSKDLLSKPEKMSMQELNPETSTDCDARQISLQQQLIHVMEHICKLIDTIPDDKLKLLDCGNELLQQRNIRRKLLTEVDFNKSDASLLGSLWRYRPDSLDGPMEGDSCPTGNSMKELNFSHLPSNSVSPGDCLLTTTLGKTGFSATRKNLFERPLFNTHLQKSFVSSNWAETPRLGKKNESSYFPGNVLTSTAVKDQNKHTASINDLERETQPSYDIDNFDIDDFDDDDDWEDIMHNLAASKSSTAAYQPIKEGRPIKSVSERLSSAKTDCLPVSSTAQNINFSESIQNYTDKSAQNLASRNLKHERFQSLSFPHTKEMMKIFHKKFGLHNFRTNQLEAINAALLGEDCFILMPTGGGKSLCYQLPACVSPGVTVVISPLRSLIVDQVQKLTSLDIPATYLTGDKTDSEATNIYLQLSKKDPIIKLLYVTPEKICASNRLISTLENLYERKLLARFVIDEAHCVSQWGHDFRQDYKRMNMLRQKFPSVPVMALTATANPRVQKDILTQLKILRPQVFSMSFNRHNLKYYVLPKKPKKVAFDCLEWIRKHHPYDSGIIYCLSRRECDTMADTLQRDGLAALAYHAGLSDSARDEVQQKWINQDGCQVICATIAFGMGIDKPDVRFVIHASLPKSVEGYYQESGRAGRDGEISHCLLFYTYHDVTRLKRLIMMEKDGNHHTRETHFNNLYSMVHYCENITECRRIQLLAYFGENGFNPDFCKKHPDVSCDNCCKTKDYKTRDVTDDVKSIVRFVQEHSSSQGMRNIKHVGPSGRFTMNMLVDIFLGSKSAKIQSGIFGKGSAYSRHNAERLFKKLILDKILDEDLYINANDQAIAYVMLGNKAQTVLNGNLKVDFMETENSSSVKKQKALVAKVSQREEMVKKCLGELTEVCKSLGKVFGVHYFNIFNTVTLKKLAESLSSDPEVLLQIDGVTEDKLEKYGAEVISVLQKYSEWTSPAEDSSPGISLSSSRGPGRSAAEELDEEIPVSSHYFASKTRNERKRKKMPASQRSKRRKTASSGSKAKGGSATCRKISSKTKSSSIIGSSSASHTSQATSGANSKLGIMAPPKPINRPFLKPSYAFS
Sequence of ATP-dependent DNA helicase Q1 (Homo sapiens) (P46063 whole entry, looked up): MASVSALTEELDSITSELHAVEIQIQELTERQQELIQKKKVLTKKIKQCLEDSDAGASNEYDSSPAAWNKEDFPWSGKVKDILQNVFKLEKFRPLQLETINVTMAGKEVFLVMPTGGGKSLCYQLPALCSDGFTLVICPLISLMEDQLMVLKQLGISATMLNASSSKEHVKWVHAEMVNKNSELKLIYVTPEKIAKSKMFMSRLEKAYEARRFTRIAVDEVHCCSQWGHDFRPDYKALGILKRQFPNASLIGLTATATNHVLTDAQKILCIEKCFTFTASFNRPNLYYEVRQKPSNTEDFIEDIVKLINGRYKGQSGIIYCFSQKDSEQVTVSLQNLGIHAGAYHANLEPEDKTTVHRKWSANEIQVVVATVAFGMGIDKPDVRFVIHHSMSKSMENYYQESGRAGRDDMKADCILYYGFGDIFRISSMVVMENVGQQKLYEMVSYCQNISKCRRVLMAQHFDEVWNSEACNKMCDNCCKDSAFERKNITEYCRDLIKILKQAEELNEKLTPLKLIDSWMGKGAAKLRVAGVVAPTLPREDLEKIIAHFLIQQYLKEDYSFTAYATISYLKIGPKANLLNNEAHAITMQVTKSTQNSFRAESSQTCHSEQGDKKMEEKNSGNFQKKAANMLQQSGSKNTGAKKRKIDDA

Regarding `CC(=O)NBr`, the Potency entry in test [1], in test [2], in [3], in test [4], in test [5] and in [6] was “inactive” throughout. The Potency entry in [7], in test [8], in test [9], in [10], in [13] and in test [14] was “inactive” in each case. In addition, the Potency result in test [17] and in test [18] was “inactive” throughout. The result in test [11], in [12], in test [15] and in test [16] was inactive.

For `Ic1ccccc1CNC1C2CCN(CC2)C1C(c1ccccc1)c1ccccc1` (centres undefined), the Potency result in test [1], in test [2], in test [3], in [13] and in [14] was “inactive” in each case. For the same compound, the Potency in test [4] is 7.08 µM (active); in test [5], 5.01 µM (active); in test [6], 5.01 µM (active); in test [7], 11.2 µM (active); in test [8], 3.16 µM (active); in [9] it was 1.41 µM (active). The Potency in [10] is 11.2 µM (active); in test [18] it was 16.5 µM (active).

Turning to `Clc1cc(I)cc(Cl)c1NC1=NCCN1`, the activity change, negative = inhibition in [19] is 0.0728% (inactive). Also, the values for the max response in test [19] (setting [20]) and in test [19] (setting [21]) were -25.7% and -24.3%, respectively. Further, the Potency result in test [1], in test [2], in test [8], in [13], in test [17] and in test [18] was “inactive” each time. For the same compound, in test [9], the Potency was 14.1 µM (active). Besides, the outcome in [11] and in [12] was inactive.

On to `CC(C)(C)c1cc(C=C(C#N)C#N)cc(C(C)(C)C)c1O`, for which the Potency result in test [1], in test [2], in test [3], in test [13], in test [17] and in [18] was “inactive” throughout. Further, the Potency in test [4] is 1.12 µM (active); in [5], 0.891 µM (active); in test [6], 0.708 µM (active); in [7] it was 1.12 µM (active); in test [8], 0.891 µM (active); in test [9], 0.355 µM (active). In test [10], the Potency was 1 µM (active).

`CCCN1CC[C@@H]2c3cc(O)ccc3CC[C@@H]21`: in test [19], the activity change, negative = inhibition is 1.73% (inactive). Also, the results for the max response in test [19] (setting [20]) and in test [19] (setting [21]) were 47.3% and 49.1%, respectively. The Potency result in test [1], in test [2], in [6], in [8], in [10] and in [13] was “inactive” each time. For the same compound, the Potency result in [14], in test [17] and in test [18] was “inactive” in each case. The Potency in [9] is 10 µM (active). In addition, the result in [11] and in test [12] was inactive.

For `C#CCN[C@H](C)Cc1ccccc1`, the Potency result in [1], in test [2], in test [3], in test [4], in [5] and in test [6] was “inactive” each time. Moreover, the Potency entry in test [7], in test [8], in test [9], in test [10], in test [13] and in test [14] was “inactive” in each case. In addition, the Potency result in test [17] and in test [18] was “inactive” each time. The outcome in [11] and in [12] was inactive.

Consider `C[N+](C)(C)CCOC(=O)CBr`, for which the Potency result in test [1], in test [2], in [3], in test [4], in [5] and in [6] was “inactive” in each case. Moreover, the Potency result in test [7], in [8], in test [9], in test [10], in test [13] and in test [14] was “inactive” in each case. In addition, the Potency entry in test [17] and in [18] was “inactive” each time. Besides, the outcome in test [11] and in test [12] was inactive.

`C[C@@H]1O[C@H](C[N+](C)(C)C)CS1`: the Potency result in test [1], in test [2], in test [3], in test [4], in test [5] and in test [6] was “inactive” in each case. In addition, the Potency result in [7], in [8], in test [9], in test [10], in test [13] and in test [14] was “inactive” in each case. For the same compound, the Potency entry in [17] and in test [18] was “inactive” throughout. Also, the outcome in [11] and in test [12] was inactive.

Source of the values: PubChem BioAssay (NCATS).
